PMC12820563, “FoxP3 forms a head-to-head dimer in vivo and stabilizes its multimerization on adjacent microsatellites”
In all, about 16,000 sequences were measured (“rpm ratio (pull-down/input)”: median about 0.94, highest 2% from about 1.7 on). This excerpt belongs to a sample that is enriched for the highest values.

molecular target: T1, MBP-FoxP1dN (Mus musculus, UniProt P58462 326-579); assay: PD-seq (MBP pull-down with sequencing); 20 mM Tris-HCl pH 7.5, 100 mM NaCl, 1.5 mM MgCl2, 0.4 uM protein, 0.1 uM dsDNA library, 30 min, room temperature, amylose pull-down; high values mean tight binding; conditions: protein: recombinant; tags: His6-MBP; chain copies: 2; dsDNA, one strand shown
T1 sequence: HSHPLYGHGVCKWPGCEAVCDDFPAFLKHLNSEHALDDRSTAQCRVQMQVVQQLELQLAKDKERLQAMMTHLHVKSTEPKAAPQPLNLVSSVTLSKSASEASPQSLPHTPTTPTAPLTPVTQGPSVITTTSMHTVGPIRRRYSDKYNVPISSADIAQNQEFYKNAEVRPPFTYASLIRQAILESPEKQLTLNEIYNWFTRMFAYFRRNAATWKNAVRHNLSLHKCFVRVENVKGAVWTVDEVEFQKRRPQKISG
Summary of the method: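 Protein and DNA were mixed at 0.4 µM and 0.1 µM and held for 30 min at room temperature in Tris pH 7.5 buffer with NaCl and MgCl2; the protein was a His6-MBP-tagged, N-terminally truncated mouse FoxP3 or FoxP1 fragment from E. coli, and the DNA a Klenow-filled double-stranded degenerate library. Amylose resin captured the complexes, which were washed three times. Binding is read as reads-per-million enrichment of pull-down versus input after Illumina sequencing, with replicates pooled.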

| Sequence | binding signal |
| --- | --- |
| GATGATTGTTCTCCCAGCTGATGAATTTGCCTCCTCGAGTAAACAAATTTTCCTAATCTTTCTGTTCAAGCGCCATCTAC | 0.95 RPM ratio (pull-down/input) |
| GATGATTGTTCTCCCAGCTGATGAATTTTAATCCTCGAGTAAACAAATTTTCCTAATCTTTCTGTTCAAGCGCCATCTAC | 0.832 RPM ratio (pull-down/input) |
| GATGATTGTTCTCCCAGCTGATGAATTGTTTGGGTCGAGTAAACAAATTTTCCTAATCTTTCTGTTCAAGCGCCATCTAC | 1.79 RPM ratio (pull-down/input) |
| GATGATTGTTCTCCCAGCTGATGAATTTATTACTTCGAGTAAACAAATTTTCCTAATCTTTCTGTTCAAGCGCCATCTAC | 1.29 RPM ratio (pull-down/input) |
| GATGATTGTTCTCCCAGCTGATGAATTCTTCGTGTCGAGTAAACAAATTTTCCTAATCTTTCTGTTCAAGCGCCATCTAC | 0.867 RPM ratio (pull-down/input) |
| GATGATTGTTCTCCCAGCTGATGAATTGTATTACTCGAGTAAACAAATTTTCCTAATCTTTCTGTTCAAGCGCCATCTAC | 1.24 RPM ratio (pull-down/input) |
| GATGATTGTTCTCCCAGCTGATGAATTATGTATATCGAGTAAACAAATTTTCCTAATCTTTCTGTTCAAGCGCCATCTAC | 1.79 RPM ratio (pull-down/input) |
| GATGATTGTTCTCCCAGCTGATGAATTACATGGATCGAGTAAACAAATTTTCCTAATCTTTCTGTTCAAGCGCCATCTAC | 1 RPM ratio (pull-down/input) |
| GATGATTGTTCTCCCAGCTGATGAATTATATGTATCGAGTAAACAAATTTTCCTAATCTTTCTGTTCAAGCGCCATCTAC | 1.41 RPM ratio (pull-down/input) |
| GATGATTGTTCTCCCAGCTGATGAATTATCGTTATCGAGTAAACAAATTTTCCTAATCTTTCTGTTCAAGCGCCATCTAC | 1.11 RPM ratio (pull-down/input) |
| GATGATTGTTCTCCCAGCTGATGAATTGCTTCCTTCGAGTAAACAAATTTTCCTAATCTTTCTGTTCAAGCGCCATCTAC | 1.06 RPM ratio (pull-down/input) |
| GATGATTGTTCTCCCAGCTGATGAATTTTAGTTTTCGAGTAAACAAATTTTCCTAATCTTTCTGTTCAAGCGCCATCTAC | 1.4 RPM ratio (pull-down/input) |
| GATGATTGTTCTCCCAGCTGATGAATTATTTTCATCGAGTAAACAAATTTTCCTAATCTTTCTGTTCAAGCGCCATCTAC | 1.27 RPM ratio (pull-down/input) |
| GATGATTGTTCTCCCAGCTGATGAATTAGCGACCTCGAGTAAACAAATTTTCCTAATCTTTCTGTTCAAGCGCCATCTAC | 0.762 RPM ratio (pull-down/input) |
| GATGATTGTTCTCCCAGCTGATGAATTGGTCTGGTCGAGTAAACAAATTTTCCTAATCTTTCTGTTCAAGCGCCATCTAC | 0.807 RPM ratio (pull-down/input) |
| GATGATTGTTCTCCCAGCTGATGAATTAAACATATCGAGTAAACAAATTTTCCTAATCTTTCTGTTCAAGCGCCATCTAC | 1.4 RPM ratio (pull-down/input) |
| GATGATTGTTCTCCCAGCTGATGAATTGGTTGTATCGAGTAAACAAATTTTCCTAATCTTTCTGTTCAAGCGCCATCTAC | 1.3 RPM ratio (pull-down/input) |

| Sequence | binding signal |
| --- | --- |
| GATGATTGTTCTCCCAGCTGATGAATTGATATTTTCGAGTAAACAAATTTTCCTAATCTTTCTGTTCAAGCGCCATCTAC | 2.4 RPM ratio (pull-down/input) |
| GATGATTGTTCTCCCAGCTGATGAATTAGTGTTATCGAGTAAACAAATTTTCCTAATCTTTCTGTTCAAGCGCCATCTAC | 1.8 RPM ratio (pull-down/input) |
| GATGATTGTTCTCCCAGCTGATGAATTAAATAAATCGAGTAAACAAATTTTCCTAATCTTTCTGTTCAAGCGCCATCTAC | 1.49 RPM ratio (pull-down/input) |
| GATGATTGTTCTCCCAGCTGATGAATTTATTGCATCGAGTAAACAAATTTTCCTAATCTTTCTGTTCAAGCGCCATCTAC | 1.62 RPM ratio (pull-down/input) |
| GATGATTGTTCTCCCAGCTGATGAATTTCCGAAGTCGAGTAAACAAATTTTCCTAATCTTTCTGTTCAAGCGCCATCTAC | 0.787 RPM ratio (pull-down/input) |
| GATGATTGTTCTCCCAGCTGATGAATTGCGCGAATCGAGTAAACAAATTTTCCTAATCTTTCTGTTCAAGCGCCATCTAC | 1.14 RPM ratio (pull-down/input) |
| GATGATTGTTCTCCCAGCTGATGAATTGCATTTATCGAGTAAACAAATTTTCCTAATCTTTCTGTTCAAGCGCCATCTAC | 1.77 RPM ratio (pull-down/input) |
| GATGATTGTTCTCCCAGCTGATGAATTCGAGTTTTCGAGTAAACAAATTTTCCTAATCTTTCTGTTCAAGCGCCATCTAC | 1.08 RPM ratio (pull-down/input) |
| GATGATTGTTCTCCCAGCTGATGAATTCTTCACATCGAGTAAACAAATTTTCCTAATCTTTCTGTTCAAGCGCCATCTAC | 1.08 RPM ratio (pull-down/input) |
| GATGATTGTTCTCCCAGCTGATGAATTGAATTGTTCGAGTAAACAAATTTTCCTAATCTTTCTGTTCAAGCGCCATCTAC | 0.984 RPM ratio (pull-down/input) |
| GATGATTGTTCTCCCAGCTGATGAATTGCTTTTTTCGAGTAAACAAATTTTCCTAATCTTTCTGTTCAAGCGCCATCTAC | 1.45 RPM ratio (pull-down/input) |
| GATGATTGTTCTCCCAGCTGATGAATTACAATGTTCGAGTAAACAAATTTTCCTAATCTTTCTGTTCAAGCGCCATCTAC | 1.4 RPM ratio (pull-down/input) |
| GATGATTGTTCTCCCAGCTGATGAATTATCCCTGTCGAGTAAACAAATTTTCCTAATCTTTCTGTTCAAGCGCCATCTAC | 0.907 RPM ratio (pull-down/input) |
| GATGATTGTTCTCCCAGCTGATGAATTCGGCCTATCGAGTAAACAAATTTTCCTAATCTTTCTGTTCAAGCGCCATCTAC | 0.817 RPM ratio (pull-down/input) |
| GATGATTGTTCTCCCAGCTGATGAATTTGTTTACTCGAGTAAACAAATTTTCCTAATCTTTCTGTTCAAGCGCCATCTAC | 2.62 RPM ratio (pull-down/input) |
| GATGATTGTTCTCCCAGCTGATGAATTGTGATCGTCGAGTAAACAAATTTTCCTAATCTTTCTGTTCAAGCGCCATCTAC | 1.16 RPM ratio (pull-down/input) |
